About 83,000 compounds went through this panel and 20% of them were active in at least one assay; those are over-represented in the sample as a whole.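 Cell lines were cultured in 96-well plates, exposed to a single compound concentration, and assessed for percent growth 48 hours later.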 Values without a mark were called inactive. Active and inactive are the calls of the source. The calls were made as follows: active = growth percent below 10; inactive = the rest.

Test systems include HCT-15 colon; HT29 colon; SNB-75 CNS; SNB-19 CNS; U251 CNS; PC-3 prostate; SK-MEL-5 melanoma; UACC-62 melanoma; LOX IMVI melanoma; SK-MEL-28 melanoma.
What all share (assay): NCI-60 one-dose screen, 48 h (100 = growth as untreated, 0 = no growth, -100 = all killed)
Common to all, as to conditions: 10 µM unless noted

`Clc1ccc(COC(Cn2ccnc2)c2ccc(Cl)cc2Cl)cc1` (stereo not given): the growth in the assay on HCT-15 colon is 53%; with HT29 colon, 43.6%; in the assay on SNB-75 CNS it was 93.3%; with SNB-19 CNS it was 78%; in the assay on U251 CNS, 64.4%; in the assay on PC-3 prostate it was 21.1%. Moreover, the growth in the assay on SK-MEL-5 melanoma is 49.5%; in the assay with UACC-62 melanoma, 52.6%; in the assay on LOX IMVI melanoma it was 31.6%; in the assay on SK-MEL-28 melanoma, 83.9%.

For the compound `COC(=O)C1CCC(NC(=O)c2csc([C@@H](C[C@H](C(C)C)N(C)C(=O)[C@@H](NC(=O)[C@H]3CCCCN3C)C(C)C)OC(C)=O)n2)CC1` (stereo not given in full), the growth with HCT-15 colon is 11.5%; with HT29 colon, -0.603% (active); in the assay on SNB-75 CNS it was 61.6%; with SNB-19 CNS it was 38.4%; in the assay with U251 CNS, 2.97% (active); in the assay with PC-3 prostate, 28.9%. Also, the growth with SK-MEL-5 melanoma was -27.7% (active); in the assay with UACC-62 melanoma, 48.1%; in the assay with LOX IMVI melanoma it was 21.5%; in the assay on SK-MEL-28 melanoma it was 60%.

`Cc1c(C)c([N+](=O)[O-])c(C)c(C)c1[N+](=O)[O-]`: the growth with HCT-15 colon is 100%; in the assay on HT29 colon, 100%; with SNB-75 CNS, 113%; in the assay on SNB-19 CNS, 103%; in the assay on U251 CNS, 99.2%; in the assay with PC-3 prostate, 105%. For the same compound, the growth is 107% with SK-MEL-5 melanoma, 102% with UACC-62 melanoma, 106% with LOX IMVI melanoma and 108% with SK-MEL-28 melanoma.

`CC(=O)OCC1O[C@@H]([S-])C(OC(C)=O)[C@H](OC(C)=O)[C@@H]1OC(C)=O.[Au+].c1ccc(CN2[CH-]N(Cc3ccccc3)C(c3ccccc3)=C2c2ccccc2)cc1`: the growth was -63% (active) with HCT-15 colon; 50.3% with HT29 colon; 40.8% in the assay on SNB-75 CNS; 36.8% with SNB-19 CNS; -59.3% (active) in the assay with U251 CNS; 39.4% in the assay with PC-3 prostate. Also, the growth in the assay on SK-MEL-5 melanoma is 48.5%; in the assay on UACC-62 melanoma it was 8.41% (active); with LOX IMVI melanoma, -65.7% (active); in the assay with SK-MEL-28 melanoma it was -56.8% (active).

In the case of `O=P(Oc1ccc(Cl)cc1)(N1CC1)N1CC1`, the growth is 88.7% in the assay with HCT-15 colon; 72.5% in the assay with HT29 colon; 74.2% with SNB-75 CNS; 91% in the assay with SNB-19 CNS; 82.6% with U251 CNS; 76.1% in the assay with PC-3 prostate. Further, the growth with SK-MEL-5 melanoma was 86.2%; with UACC-62 melanoma, 58%; in the assay with LOX IMVI melanoma it was 83.1%; with SK-MEL-28 melanoma it was 98.3%.

For `CCCCCN(CCCCC)CC(O)c1cc(Cl)ccc1OC` (stereo not given), the growth in the assay on HCT-15 colon is 31.3%; in the assay on HT29 colon it was 11.8%; in the assay on SNB-75 CNS it was 84.8%; in the assay with SNB-19 CNS, 56.7%; with U251 CNS it was 38.3%; with PC-3 prostate, 24.5%. Besides, the growth with SK-MEL-5 melanoma was 37.7%; with UACC-62 melanoma, 62.3%; in the assay on LOX IMVI melanoma, 14.5%; in the assay with SK-MEL-28 melanoma it was 51.7%.

Consider `CCOC(=O)[C@@H](C)C[C@H](Cc1ccccc1)NC(=O)c1csc([C@@H](C[C@H](C(C)C)N(C)C(=O)[C@@H](NC(=O)[C@H]2CCCCN2C)C(C)(C)CC)OC(C)=O)n1`, for which the growth in the assay on HCT-15 colon was 8.77% (active); in the assay on HT29 colon, -4.94% (active); in the assay with SNB-75 CNS, -5.95% (active); in the assay on SNB-19 CNS, 17.6%; in the assay on U251 CNS, 9.55% (active); with PC-3 prostate it was 24.1%. Moreover, the growth is -15.3% (active) with SK-MEL-5 melanoma, 33.1% with UACC-62 melanoma, 14.3% with LOX IMVI melanoma and 38.6% with SK-MEL-28 melanoma.

Turning to `COc1ccc(S(=O)(=O)N(Cc2ccc3c(c2)C=CC(C)(C)O3)c2ccccc2)cc1OC`, the growth in the assay with HCT-15 colon is 74.9%; in the assay with HT29 colon it was 72.9%; in the assay on SNB-75 CNS it was 83.1%; in the assay on SNB-19 CNS, 93.7%; with U251 CNS it was 89.1%; with PC-3 prostate, 73.7%. For the same compound, the growth is 3.42% (active) in the assay on SK-MEL-5 melanoma, 79.1% with UACC-62 melanoma, 74.2% in the assay with LOX IMVI melanoma and 67.9% in the assay on SK-MEL-28 melanoma.

As to `CC1(C)C(C(=O)c2cn(CCCCF)c3ccccc23)C1(C)C`, the growth in the assay with HCT-15 colon is 91.9%; in the assay with HT29 colon it was 48.8%; with SNB-75 CNS, 96%; with SNB-19 CNS it was 104%; with U251 CNS, 86%; in the assay on PC-3 prostate, 85%. For the same compound, the growth was 92.1% with SK-MEL-5 melanoma, 88.4% in the assay with UACC-62 melanoma, 92.9% in the assay with LOX IMVI melanoma and 116% in the assay with SK-MEL-28 melanoma.

On to `Cc1cc(C)c(CBr)c(C)c1`, for which the growth with HCT-15 colon was 108%; in the assay with HT29 colon it was 100%; in the assay on SNB-75 CNS, 106%; with SNB-19 CNS it was 110%; with U251 CNS, 95.3%; with PC-3 prostate it was 94%. The growth with SK-MEL-5 melanoma is 97.7%; in the assay on UACC-62 melanoma, 102%; in the assay with LOX IMVI melanoma, 101%; in the assay on SK-MEL-28 melanoma it was 106%.

For the compound `COc1ccc(N(CC(=O)NCCC[Te]c2ccccc2)C(=O)CNC(=O)OC(C)(C)C)cc1`, the growth in the assay with HCT-15 colon is 11.3%; in the assay with HT29 colon it was -36.8% (active); in the assay with SNB-75 CNS, 57.9%; in the assay on SNB-19 CNS it was 33%; in the assay with U251 CNS it was 12.4%; with PC-3 prostate, 8.59% (active). Moreover, the growth in the assay on SK-MEL-5 melanoma was 41.4%; in the assay with UACC-62 melanoma, 89.2%; with LOX IMVI melanoma it was 17.6%; in the assay with SK-MEL-28 melanoma it was 105%.

With `C[C@@]1(CCCCCCCCCc2ccc(O)cc2)C[C@]2(C)OC(=O)C[C@@H]2OO1`, the growth was 83.7% with HCT-15 colon; 102% in the assay on HT29 colon; 95% in the assay with SNB-75 CNS; 96.6% in the assay with SNB-19 CNS; 92.8% with U251 CNS; 61.7% in the assay with PC-3 prostate. The growth in the assay with SK-MEL-5 melanoma is 105%; with UACC-62 melanoma it was 95.2%; with LOX IMVI melanoma, -81.2% (active); in the assay on SK-MEL-28 melanoma, 99.5%.

For the origin of these results see PubChem BioAssay (NCI).
